PubChem BioAssay (NCI)
This is part of a sample that, as a whole, favours compounds with a hit. Of some 79,000 tested, about 15% had one in any assay. Active and inactive are the calls of the source. No stated cut-off is given here; in the data, active means growth inhibition above about 70%; inactive means the rest.

Legend:
[1] = NCI Yeast Anticancer Drug Screen. Data for the rad50 strain (AID 155);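 further: 0% = growth of vehicle-only cultures of the same strain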; conditions: S. cerevisiae rad50 strain growth inhibition, active compounds read high
How it was run: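 Inhibition values express reduced yeast growth in compound-treated cultures relative to vehicle-treated controls.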

[2] = NCI Yeast Anticancer Drug Screen. Data for the mec2-1 strain (AID 157); conditions: S. cerevisiae mec2-1 strain, active compounds read high
How it was run: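 Growth inhibition is read against vehicle-treated controls after compound exposure of the mec2-1 yeast strain, which is defective in DNA damage repair or cell cycle control.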

[3] = NCI Yeast Anticancer Drug Screen. Data for the sgs1 mgt1 strain (AID 161);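 further: 0% = growth of cultures given vehicle only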; conditions: S. cerevisiae sgs1 mgt1 strain, active compounds read high
How it was run: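 Yeast cells carrying a defined DNA-repair defect were exposed to test compounds. Growth inhibition was measured relative to vehicle-treated controls.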

[4] = NCI Yeast Anticancer Drug Screen. Data for the cln2 rad14 strain (AID 165);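 further: 0% = growth equal to vehicle treated cultures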; conditions: S. cerevisiae cln2 rad14 strain, active compounds read high
How it was run: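 Growth inhibition, relative to vehicle-treated controls, is the read-out. The test organism is a yeast strain with defined genetic alterations, cln2 rad14.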

[5] = NCI Yeast Anticancer Drug Screen. Data for the bub3 strain (AID 167); conditions: S. cerevisiae bub3 mutant strain, active compounds read high
How it was run: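 Steps: expose the mutant yeast strain to compound; grow alongside vehicle-treated cultures; measure growth; express inhibition against the vehicle cultures.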

[6] = NCI Yeast Anticancer Drug Screen. Data for the mlh1 rad18 strain (AID 175); conditions: S. cerevisiae mlh1 rad18 strain growth inhibition, active compounds read high
How it was run: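 Cells of a genetically altered yeast strain, deficient in DNA damage repair, were treated with compound. Their growth was then compared with that of vehicle-treated cultures to give inhibition.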

[7] = at 5.0 µM (retest, dose inferred, filed as 0.5)
[8] = at 50.0 µM (retest, dose inferred, filed as 5.0)

Measured: growth inhibition

CN(C)c1ccc(C(O)(Cc2cccnc2)c2ccc(N(C)C)cc2)cc1
inactive: [1]; [7] -3% | [1]; [8] 2% | [1]; at 50.0 µM 39.2% | [2]; [7] -4% | [2]; [8] 6% | [2]; at 50.0 µM 36.8% | [3]; [7] -2% | [3]; [8] 4% | [3]; at 50.0 µM 53% | [4]; [7] -1% | [4]; [8] -4% | [4]; at 50.0 µM 13.3% | [5]; [7] -3% | [5]; [8] 1% | [6]; [7] -5% | [6]; [8] 8% | [6]; at 50.0 µM 54.9%
active: [5]; at 50.0 µM 72%

COC(=O)C(=O)/C=C(/O)c1ccc(OC)cc1
inactive: [1]; [7] -16% | [1]; [8] -1% | [1]; at 50.0 µM -2.15% | [2]; [7] -28% | [2]; [8] -9% | [2]; at 50.0 µM -28.3% | [3]; [7] -7% | [3]; [8] 5% | [3]; at 50.0 µM 43% | [4]; [7] -12% | [4]; [8] 18% | [4]; at 50.0 µM 4.15% | [5]; [7] -4% | [5]; [8] 24% | [5]; at 50.0 µM 9.85% | [6]; [7] -34% | [6]; [8] 38% | [6]; at 50.0 µM -26.5%

O=c1[nH]c(CN2CCCCC2)nn1-c1ccccc1
inactive: [1]; [7] -1% | [1]; [8] 3% | [1]; at 50.0 µM 8.25% | [2]; [7] 0% | [2]; [8] 3% | [2]; at 50.0 µM 10.1% | [3]; [7] -1% | [3]; [8] 1% | [3]; at 50.0 µM 9.75% | [4]; [7] 4% | [4]; [8] -1% | [4]; at 50.0 µM 69.4% | [5]; [7] 0% | [5]; [8] -4% | [5]; at 50.0 µM 14.6% | [6]; [7] -2% | [6]; [8] 1% | [6]; at 50.0 µM 2.45%

C[N+]1(Cc2ccc([N+](=O)[O-])cc2)CCC[C@H]1c1ccc[n+](Cc2ccc([N+](=O)[O-])cc2)c1 (some centres not stated)
inactive: [1]; [7] 0% | [1]; [8] 27% | [1]; at 50.0 µM 10.2% | [2]; [7] -1% | [2]; [8] 13% | [2]; at 50.0 µM 8.85% | [3]; [7] -15% | [3]; [8] -2% | [3]; at 50.0 µM 65.1% | [4]; [7] -7% | [4]; [8] 0% | [4]; at 50.0 µM 63.2% | [5]; [7] 2% | [5]; [8] 11% | [5]; at 50.0 µM 9.65% | [6]; [7] -28% | [6]; [8] 24%
active: [6]; at 50.0 µM 84.6%

OCC1CCc2[nH]c3ccccc3c2C1 (configuration not stated)
inactive: [1]; [7] -159% | [1]; [8] -160% | [1]; at 50.0 µM -7.95% | [2]; [7] -53% | [2]; [8] -59% | [2]; at 50.0 µM -6.55% | [3]; [7] -67% | [3]; [8] -68% | [3]; at 50.0 µM -4.2% | [4]; [7] -56% | [4]; [8] -76% | [4]; at 50.0 µM 30.9% | [5]; [7] -65% | [5]; [8] -58% | [5]; at 50.0 µM 12% | [6]; [7] -128% | [6]; [8] -123% | [6]; at 50.0 µM 3.5%

CNC(=O)NN(C)C=O
inactive: [1]; [7] 0% | [1]; [8] 2% | [1]; at 50.0 µM -12.1% | [2]; [7] 4% | [2]; [8] 2% | [2]; at 50.0 µM 45.5% | [3]; [7] 2% | [3]; [8] 1% | [3]; at 50.0 µM -7.95% | [4]; [7] -2% | [4]; [8] -4% | [4]; at 50.0 µM 12.1% | [5]; [7] -2% | [5]; [8] -5% | [5]; at 50.0 µM -4.35% | [6]; [7] -4% | [6]; [8] -3% | [6]; at 50.0 µM -4.55%

NNC(=S)Nc1ccccc1
inactive: [1]; [7] 3% | [1]; [8] 5% | [1]; at 50.0 µM -7.25% | [2]; [7] -3% | [2]; [8] 1% | [3]; [7] -1% | [3]; [8] 1% | [3]; at 50.0 µM -14.6% | [4]; [7] 5% | [4]; [8] -4% | [4]; at 50.0 µM -28.9% | [5]; [7] 1% | [5]; [8] -1% | [5]; at 50.0 µM 2.2% | [6]; [7] -1% | [6]; [8] 10% | [6]; at 50.0 µM 8.05%
active: [2]; at 50.0 µM 79.9%

COC(=O)c1ccc(SCC(=O)c2ccc([N+](=O)[O-])o2)cc1
inactive: [1]; [7] 4% | [2]; [7] 4% | [3]; [7] 5% | [4]; [7] -4% | [5]; [7] -5% | [5]; [8] 46% | [5]; at 50.0 µM 60.4% | [6]; [7] 2%
active: [1]; [8] 90% | [1]; at 50.0 µM 97% | [2]; [8] 98% | [2]; at 50.0 µM 98% | [3]; [8] 81% | [3]; at 50.0 µM 79.3% | [4]; [8] 96% | [4]; at 50.0 µM 95.3% | [6]; [8] 79% | [6]; at 50.0 µM 98.5%

N=C(N)SC1c2ccccc2-c2ccc(N)cc21 (configuration not stated)
active: [1]; [8] 95% | [1]; at 50.0 µM 98% | [2]; [8] 75% | [2]; at 50.0 µM 98.4% | [3]; [8] 77% | [3]; at 50.0 µM 98.5% | [4]; [8] 81% | [4]; at 50.0 µM 96.8% | [5]; [8] 86% | [5]; at 50.0 µM 97% | [6]; [8] 95% | [6]; at 50.0 µM 97.8%
inactive: [1]; [7] 17% | [2]; [7] 4% | [3]; [7] -1% | [4]; [7] -4% | [5]; [7] 0% | [6]; [7] 12%
